Several values for one entry are separate records, joined by “and”; a condition that tells them apart may be missing. Equal entries are not always repeated. Hit rate of the full screen: of about 69,000 compounds, about 2,600 (3.8%) were called active. Cut-off read from the data, not from the text of the source: active = activity change below about -70% (passing the limit was not always enough); inconclusive = no clear call, values can overlap the other calls. The list comes from a sample in which actives are over-represented; it also holds similar structures and randomly drawn compounds.
Assay: inhibitors of Toxoplasma growth in IFN-γ-primed hosts – cell-based, primary screen (AID 1259416);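 note: host cells are HeLa cells infected with Toxoplasma gondii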
Conditions: Toxoplasma gondii growth in IFN-gamma-treated host cells; active compounds read low; concentration not given here

SMILES | activity change, negative = inhibition
CN(C)C(=O)[C@@]12CCCN(Cc3cccs3)C[C@@H]1CN(Cc1cnn(C)c1)C2 | -0.124% (inactive)
COc1ccccc1C(=O)Nc1ccc(N2CCN(C)CC2)cc1 | -6.5% (inactive)
CCOc1ccccc1CNC(=O)c1nc(-c2cccc(F)c2)n2c1CCCCC2 | -84.4% (active)
CCC[C@H](NC(=O)/C(C#N)=C/c1cccc(Br)n1)c1ccccc1 | -72.2% (active)
CN1CCN([C@H]2CN(Cc3ncc[nH]3)C[C@@H]2O)CC1 | 28% (inactive)
O=C(Nc1ccccc1Br)c1nc(Nc2ccccc2)c2ccccc2n1 | -74.2% (active)
Cc1ncc(C(=O)O)c(-c2ccccc2)n1 | 0.375% (inactive)
O=S(=O)(c1ccccc1)N1[C@H](CO)[C@@H]2c3ccccc3NC[C@@H]21 | -13.4% (inactive)
CC[C@]1(O)CC2CN(CCc3c([nH]c4ccccc34)[C@@](C(=O)OC)(c3cc4c(cc3OC)N(C=O)[C@H]3[C@@](O)(C(=O)OC)[C@H](OC(C)=O)[C@]5(CC)C=CCN6CC[C@]43[C@@H]65)C2)C1 (some centres not stated) | -82.9% (active) and -87.1% (active)
CCc1[nH]c2c(CNS(=O)(=O)N(C)C)cc(C)cc2c1C | -4.66% (inactive)
O=S(=O)(NC[C@H]1[C@H](c2ccccc2)[C@H](CO)N1CC1CC1)c1ccccc1 | 14.7% (inactive)
COc1ccc(-c2noc(-c3c(O)c4ccccc4n(C)c3=O)n2)cc1F | 31.1% (inactive)
COc1cc2c(cc1CNCC(=O)Nc1ccc(C)cc1C)OCCO2 | -7.55% (inactive)
CCOC1C2CCC1N(S(=O)(=O)c1cccc(C)c1)CCO2 (configuration not stated) | 16.8% (inactive)
Cc1ccc(-c2ccccc2[C@H]2[C@@H](C#N)N(c3ncc(-c4ccccc4)s3)[C@@H]2CO)cc1 | -77.5% (active)
C[C@H]1CN([C@@H](C)CO)S(=O)(=O)c2ccc(C#CC3(O)CCCC3)cc2O[C@@H]1CN(C)C(=O)Nc1cccc(F)c1 | -69.9% (inactive)
CN(C[C@@H]1[C@H](c2ccccc2)[C@@H](CO)N1Cc1ccccn1)S(C)(=O)=O | 2.44% (inactive)
COCc1ccc(C(=O)Nc2ccc3nc(C)[nH]c3c2)o1 | -55.3% (inactive)
CC1CCN(c2cncnc2-n2cc(NC(=O)CC3CCCCC3)cn2)CC1 | -88.5% (active)
CC(C)NC(=O)N1CC2(C1)[C@H](c1ccccc1)[C@H](CO)N2C(=O)C1CCOCC1 | -2.06% (inactive)
Cc1cccc(-c2[nH]n3c(=O)cc(C(C)n4cnc5ccccc5c4=O)nc3c2C)c1 (configuration not stated) | -29.3% (inactive)
CC(C)NC(=O)N(C)C[C@H]1Oc2c(NS(=O)(=O)c3cccs3)cccc2C(=O)N([C@H](C)CO)C[C@H]1C | -14.3% (inactive)

Source: PubChem BioAssay AID1259416 (Broad Institute, 2018)
